This is a sample that favours compounds with a hit; in the whole collection about 2.4% have one here.
POLK inh = qHTS for Inhibitors of Polymerase Kappa; Potency, µM (highest dose often 107 µM), actives largely listed as inhibitors; 0.53% of 400,000 active; purified Pol kappa, fluorescent DNA synthesis assay, 10 min; DNA polymerase kappa (Homo sapiens), Q9UBT6
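Here, compound and 10 nM enzyme are combined for 15 min at room temperature; adding 50 nM substrate (final) starts DNA synthesis, tracked by fluorescence at 0 and 10 min against buffer-only wells.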
Pol iota inh = qHTS for Inhibitors of Polymerase Iota; DNA polymerase iota (Homo sapiens), Q9UNA4; Potency, µM (doses to about 115 µM), most hits filed as inhibitors; AID 588590, 2011; 1% of 390,000 active; Pol iota fluorescent replication assay, 10 min
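Pol iota at 10 nM preincubated 15 min with compounds at room temperature; reaction started with fluorescent substrate, 50 nM final. Fluorescence read kinetically at 0 and 10 min; buffer-only wells as negative control.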
POLB inh = qHTS Assay for Inhibitors of DNA Polymerase Beta. P06746. Pol beta primer extension/strand displacement, fluorescence kinetic. Potency, µM (titrated, usually from 114 µM), most hits filed as inhibitors. 1.3% of 340,000 active
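Pol beta (10 nM) and compounds were preincubated 15 min at room temperature, then 50 nM substrate (final) started primer extension/strand displacement. Reads were taken at 0 and 10 min; concentration-response data were fitted to a four-parameter Hill equation.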
WRN helicase inh = qHTS for Inhibitors of WRN Helicase. Bifunctional 3'-5' exonuclease/ATP-dependent helicase WRN (Homo sapiens), Q14191. WRN helicase unwinding, fluorescent forked duplex, kinetic. Potency, µM (top dose mostly 114 µM), usual class: inhibitors. AID 651768, 2012. 0.46% of 360,000 active; also: nearly all actives have a fitted effect of over 55% in size
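Enzyme (20 nM final) and test compound sit together 15 min at room temperature before substrate addition. Substrate is a single-forked duplex oligonucleotide (100 nM) labelled with fluorophore and quencher, with 2 mM ATP; helicase unwinding raises red fluorescence, read kinetically.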
Pol eta inh = qHTS for Inhibitors of Polymerase Eta. recombinant Pol eta, fluorescent DNA replication assay. Potency, µM (doses to about 114 µM), usual class: inhibitors. 1.2% of 390,000 active. AID 588591, 2011
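Pol eta at 10 nM preincubated with compounds 15 min at room temperature; reaction started with fluorescent substrate (50 nM final) and read kinetically at 0 and 10 min.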
FEN1 inhibitor = qHTS Assay for the Inhibitors of Human Flap endonuclease 1 (FEN1); P39748; Recombinant FEN1 flap cleavage, fluorescence, 15 min; Potency, µM (series often up to 114 µM), hits mostly inhibitors; 0.35% of 390,000 active; AID 588795, 2011; also: nearly all actives have a fitted effect of over 65% in size
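Nuclease activity of 10 nM FEN1 was measured after 15 min of room-temperature exposure to titrated compounds, by adding 50 nM flap substrate and reading plates at 0 and 15 min.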
Large screens that a line does not name were inactive; ! = not confirmed by another sample. Calls follow the shape of the dose curve; as a rule, active = well fitted curve in the direction sought with a large enough effect; inconclusive = small, poorly fitted or top-dose-only effect, or another doubt; inactive = no such curve, though single readings can be large; an effect the other way counts as inactive or inconclusive.

COc1ccc(NC(=S)NC(NC(=O)CCl)C(Cl)(Cl)Cl)c([N+](=O)[O-])c1 (stereo unspecified)	Pol iota inh inconclusive, Pol eta inh 50µM
COc1ccc(C=O)cc1COc1ccc(F)cc1F	Pol iota inh inconclusive, POLB inh 17.8µM, Pol eta inh inconclusive
Cc1cc(C)nc(SCc2ccc(C(=O)N/N=C/c3ccco3)cc2)n1	POLB inh 14.1µM
COc1cccc(/C=C2/NC(=O)NC2=O)c1OCC(=O)Nc1ccccc1	none
CCOC(=O)/C=C1/SCC(=O)N1CC(=O)c1ccc[nH]1	Pol iota inh 22.4µM, Pol eta inh inconclusive (no result: POLB inh)
CC(C)CCNC(=O)c1cc(-c2ccc(Br)s2)nc2ccccc12	none (no result: WRN helicase inh)
Cc1csc(SCC(=O)Nc2sc3c(c2C#N)CCC3)n1	Pol iota inh inconclusive, POLB inh 20µM, Pol eta inh inconclusive
O=C(OCc1cc(=O)n2nc(-c3cccs3)sc2n1)c1ccccc1Br	Pol iota inh inconclusive, POLB inh 20µM, Pol eta inh 79.4µM (no result: WRN helicase inh)
CN(C)c1ccc(/C=C(\C#N)C(=O)OCC(=O)N(C)C2CCS(=O)(=O)C2)cc1 (stereo unspecified)	none (no result: POLB inh)
CCCn1c(/C=C/c2ccccc2)nc2ccccc21	none
O=C(/C=C/c1ccccc1)Nc1sc2c(c1C(=O)O)CCC2	POLK inh inconclusive, Pol iota inh inconclusive
O=c1cc(O)c2ccc(O)cc2o1	none
COc1ccc(Cl)cc1NC(=O)C1CCN(S(=O)(=O)c2ccc(F)cc2)CC1	Pol iota inh 89.1µM, FEN1 inhibitor inconclusive (no result: WRN helicase inh)
CCOc1ccc(NS(=O)(=O)c2ccc3[nH]cc(C(=O)NCc4ccccc4)c(=O)c3c2)cc1	Pol iota inh 89.1µM, POLB inh 11.2µM, Pol eta inh inconclusive (no result: WRN helicase inh)
Cc1cc(O)c(C(C)C)cc1N=Cc1ccccc1[N+](=O)[O-]	Pol iota inh 20µM (no result: POLB inh)
COc1ccc2ccccc2c1C(=O)/C=C\c1ccoc1	Pol iota inh inconclusive, POLB inh 45µM, Pol eta inh inconclusive
Cc1ccc2cc(C#N)c(SCC(=O)NCc3ccco3)nc2c1	Pol iota inh inconclusive, POLB inh 22.4µM, Pol eta inh inconclusive
CC(C)(C)c1ccc(C(=O)N/C(=C\c2ccco2)C(=O)O)cc1	POLB inh inconclusive
COc1ccc(C2NC(=O)N(C)C3=C2C(=O)N(c2ccc(Br)cc2)C3)cc1 (stereo unspecified)	none (no result: WRN helicase inh)
CCOC(=O)c1c(N)n(-c2cccc(OC)c2)c2nc3ccccc3nc12	Pol iota inh inconclusive (no result: WRN helicase inh)
CC(=O)c1c(C)[nH]c(C(=O)OCC(=O)Nc2ncc(Cl)c(C)c2Cl)c1C	Pol iota inh inconclusive, POLB inh inconclusive, Pol eta inh 89µM
N#C/C(=C\c1ccc(N2CCOCC2)o1)C(=O)NCC1CCCO1 (stereo unspecified)	POLB inh inconclusive
Nc1ccc(O)c(C(=O)O)c1	POLK inh 1.1µM (no result: Pol iota inh, POLB inh, WRN helicase inh, Pol eta inh, FEN1 inhibitor)
CCOC(=O)c1nn2c(C(F)(F)F)cc(-c3ccc(C)cc3)nc2c1Cl	none (no result: WRN helicase inh)
CCc1ccccc1Nc1cc(C(=O)NC2CCC(C)CC2)c2ccccc2n1 (stereo unspecified)	none (no result: WRN helicase inh)
CCCCNC1=CC(=O)C(=O)c2ccccc21	Pol iota inh inconclusive, Pol eta inh inconclusive
Cc1ccc(CN2c3ccccc3S(=O)(=O)c3ccccc32)cc1	Pol iota inh inconclusive (no result: WRN helicase inh)
CC(CCC(C)C(C)(C)C)[C@@H]1CC[C@H]2C3C[C@H](OS(O)(=S)=S)[C@H]4C[C@H](OS(O)(=S)=S)[C@@H](OS(O)(=S)=S)C[C@]4(C)[C@H]3CC[C@]12C (stereo partly specified) (tested in a mixture with another compound)	POLK inh 20µM, Pol iota inh 3.55µM, WRN helicase inh 15.8µM, Pol eta inh 3.55µM, FEN1 inhibitor 5.01µM (no result: POLB inh)
N#C/C(=C/c1ccco1)c1nc2ccccc2s1	none
COc1ccc(C2=NOC3(CC(=O)N(c4ccc5ccccc5c4)C3=O)C2)c(OC)c1 (stereo unspecified)	Pol iota inh inconclusive, POLB inh 50µM
OCC1O[C@H]([S-])[C@H](O)[C@@H](O)[C@@H]1O.[Au+] (stereo partly specified)	POLK inh 5.32µM (no result: Pol iota inh, POLB inh, WRN helicase inh, Pol eta inh, FEN1 inhibitor)
CSc1ncc(C(=O)Nc2cccc(C)c2C)c(-c2ccccc2)n1	none (no result: WRN helicase inh)
Cc1cc(Nc2cccc(C(F)(F)F)c2)nc2ccc(NC(=O)c3ccc(N(C)C)cc3)cc12	Pol iota inh inconclusive (no result: WRN helicase inh)
CCc1ccccc1NS(=O)(=O)c1ccc2[nH]cc(C(=O)NC3CCCC3)c(=O)c2c1	Pol iota inh inconclusive, POLB inh inconclusive, Pol eta inh inconclusive
COc1ccc(CNc2ncnc3c2[nH]c2ccccc23)cc1	Pol iota inh inconclusive, FEN1 inhibitor inconclusive
Cc1ccc(C)c(N2CCN(C(=O)c3cc4c(=O)n(Cc5ccco5)ccc4nc3C)CC2)c1	none (no result: WRN helicase inh)
Cc1nnn(-c2nonc2N)c1C(=O)N/N=C/c1ccccc1O	Pol iota inh inconclusive, POLB inh 44.7µM, Pol eta inh inconclusive
NC(=O)CSc1nnc(-c2ccco2)n1-c1ccccc1	none
N#CC(Cc1ccc(O)c(O)c1)C(=O)N1CCc2ccccc21 (stereo unspecified)	Pol iota inh inconclusive, POLB inh inconclusive, Pol eta inh 7.94µM (no result: POLK inh, WRN helicase inh, FEN1 inhibitor)
O=C1c2ccccc2-c2cc([N+](=O)[O-])c([N+](=O)[O-])cc21	Pol iota inh 2.2µM, FEN1 inhibitor inconclusive (no result: POLB inh, WRN helicase inh, Pol eta inh)
Cc1ccccc1C(=O)N(Cc1sccc1C)C1CCS(=O)(=O)C1 (stereo unspecified)	none (no result: WRN helicase inh, Pol eta inh)
COc1cccc(C(=O)c2cn(CC(=O)NCc3ccco3)c3nc(C)ccc3c2=O)c1	POLK inh 89µM, Pol iota inh 22µM, POLB inh inconclusive, WRN helicase inh inconclusive, Pol eta inh 40µM
Cc1ccc(C)c(NS(=O)(=O)c2ccc3[nH]c(=O)oc3c2)c1	POLK inh inconclusive, Pol iota inh inconclusive, POLB inh 31.6µM, Pol eta inh 31.6µM
COc1ccc(-c2ccc(C(c3c(C)[nH][nH]c3=O)c3c(C)[nH][nH]c3=O)o2)c([N+](=O)[O-])c1	Pol iota inh 11.2µM, POLB inh inconclusive
O=C(COc1cccnc1[N+](=O)[O-])c1ccc(Cl)s1	POLK inh 79µM, Pol iota inh 11µM, POLB inh 32µM, WRN helicase inh inconclusive, Pol eta inh 45µM, FEN1 inhibitor inconclusive
CCOc1ccccc1C(=O)N(Cc1cccs1)c1ccc(Cl)cc1	none (no result: WRN helicase inh)

Source: PubChem BioAssay (National Center for Advancing Translational Sciences (NCATS))
